Results: ChEMBL document CHEMBL3988442, “University of Dundee, Small-Polar-MMV Screening Library” (2021)
Among all 53,000 compounds or so, about 900 (1.7%) showed an effect of 50% or more. Many of the other results were omitted from the sample, so strong results are more common in it than they were.

Each compound was assayed on Mycobacterium tuberculosis (assay: Cornell - Phenotypic assay to identify agents that inhibit growth of Mycobacterium tuberculosis). Conditions: 10 mM as filed; unlikely as a test dose.
Assay type: functional
Parameters: scale not given: direction of the effect not stated beside the values

| Compound | Percent Effect [%] |
| --- | --- |
| CCNC(=O)N1CCc2ccc(NC(=O)C(C)c3ccsc3)cc21 (centres undefined) | -7.199 |
| COC1CCCN(C2CCN(c3cccc(-c4csc(C)n4)c3)CC2)C1 (centres undefined) | -0.3551 |
| CC1CCCN(C(=O)c2ccc(-c3ccco3)o2)C1 (centres undefined) | 79.8 |
| CC(C)c1cc(C(=O)N2CCN(c3ccc(F)c(Cl)c3)CC2)n(C)n1 | 54.92 |
| Cn1cc(-c2cnc(N3CCCC3)nc2)cc1C(=O)O | 95.84 |
| C=C(C)CNc1nc(CS(=O)(=O)c2ccccc2)cs1 | 8.279 |
| Cc1cc(F)ccc1N1CCC(N2C[C@@H](C)[C@@](C)(O)C2)CC1 | 57.75 |
| CC[C@H](N)C(=O)Nc1nn(CC(F)(F)F)c2cc(OC(C)C)ccc12 | 15.83 |
| Fc1ccc(Sc2ccccc2CNC2=NCCN2)cc1.I | 18.51 |
| C[S+]([O-])c1nncn1CC(=O)c1ccc2c(c1)CCO2 (centres undefined) | 2.009 |
| COCCCSc1ccc(NCc2scnc2C)cc1 | 22.43 |
| CN1CC(Nc2nc3c(cnn3C(C)(C)C)c(=O)[nH]2)CCC1=O (centres undefined) | 12.63 |
| O=c1oc(-c2ccc(F)cc2)nn1CN1CCSCC1 | -31.85 |
| CCn1cc2c(n1)C(COC)CN(C(=O)c1ccccn1)C2 (centres undefined) | 22.8 |
| CNS(=O)(=O)c1cc(C(=O)NC2CCOc3ccccc32)cc(C)c1C (centres undefined) | -0.5765 |
| Cc1n[nH]/c(=N\C(=O)c2c3c(nc4onc(C)c24)CCC3)s1 | 20.11 |
| COCc1nc(CNc2cc(C)nc(N3CCCCC3)n2)no1 | -11.46 |
| O=C(c1ccco1)N1CCO[C@@H]2CN(c3ccccc3)CC[C@@H]2C1 | 17.14 |
| COCCn1cc(NC(=O)NC(C)Cc2c(F)cccc2F)cn1 (centres undefined) | -32.72 |
| CC(C)Nc1nc2c(s1)C(=O)CN(CC1CC1)C2 | -4.506 |
| Cn1cnnc1CN1CCC2(CCCN(C3CCCCC3)C2=O)C1 (centres undefined) | 8.326 |
| Cc1ccc(CN2CCN(c3ccc(F)cn3)CC2=O)cc1C | 39.83 |
| COC[C@@H]1CCC[C@]12CN(CCc1ccccc1)CCO2.O=C(O)C(F)(F)F | -4.553 |
| N#Cc1cccc(S(=O)(=O)Nc2c(F)cccc2N2CCCC2)c1 | 53.51 |
| NC(=O)c1cnc(NC2CCN(c3ccccn3)CC2)c(Cl)c1 | 18.4 |
| COc1cc(C2(C(=O)N3CCCC(n4cncn4)C3)CC2)ccc1C (centres undefined) | 9.425 |
| Clc1ccc(OCCNC2(c3ccc(Br)cc3)CCOCC2)cc1 | 68.56 |
| COCC(=O)NCc1cc(=O)n2c(n1)CN(Cc1ccccc1)CCC2.O=C(O)C(F)(F)F | 6.068 |
| CN(C)S(=O)(=O)N1CC(c2nc(-c3ccsc3)no2)C1 | 18.06 |
